PubChem BioAssay (EPA / NIEHS)
Inconclusive results are not listed. A structure can be active in one record and inactive in another. Activity calls are given as the source filed them. How the source made its calls, unless noted: active means hit-call score of the fitted dose curve at least 0.9, where 1 is the maximum; inconclusive means response in the unintended direction; inactive means score below 0.9.

Tests used:
[1] = target: human Peroxisome Proliferator-activated Receptor delta (PPARd), PPARD (gene 5467) (UniProt Q03181); experiment: ATG_PPARd_TRANS: Attagene TRANS-FACTORIAL HepG2 Assay for human Peroxisome Proliferator-activated Receptor delta (PPARd) (AID 2283002)
human Peroxisome Proliferator-activated Receptor delta (PPARd), PPARD (gene 5467), sequence (Q03181 whole entry, looked up, the tested form may be a part): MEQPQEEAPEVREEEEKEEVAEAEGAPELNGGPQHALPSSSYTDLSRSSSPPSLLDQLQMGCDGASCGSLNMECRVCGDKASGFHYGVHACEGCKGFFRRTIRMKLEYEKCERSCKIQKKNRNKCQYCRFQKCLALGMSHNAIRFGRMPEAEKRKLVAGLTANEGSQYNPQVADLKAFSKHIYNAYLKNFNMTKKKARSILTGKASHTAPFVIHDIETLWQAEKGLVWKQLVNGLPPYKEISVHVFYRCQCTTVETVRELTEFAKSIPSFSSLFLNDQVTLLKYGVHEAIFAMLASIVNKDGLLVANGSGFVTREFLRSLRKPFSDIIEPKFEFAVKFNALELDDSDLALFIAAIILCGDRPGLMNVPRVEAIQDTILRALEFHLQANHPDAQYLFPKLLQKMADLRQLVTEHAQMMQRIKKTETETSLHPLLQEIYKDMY
Procedure, shortened: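 Measured quantity: GAL4-UAS reporter transcript induction in HepG2 after 24 h chemical dosing, with NR-Gal4 chimeras supplied by transient transfection. Detection by RT-PCR and capillary electrophoresis; upward fit against DMSO.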

[2] = read-out: Intercellular Adhesion Molecule 1 (ICAM1), ICAM1 (gene 3383); experiment: BSK_3C_ICAM1: BioMAP Diversity Plus: 3C Assay for Intercellular Adhesion Molecule 1 (ICAM1) Biomarker Activity (AID 2283003; active means hit-call score of the fitted dose curve at least 0.9, where 1 is the maximum; inactive means score below 0.9); conditions: primary human endothelial cells (HUVEC); actives raise or lower the signal
Procedure, shortened: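 Primary human umbilical vein endothelial cells in the BioMAP 3C system were exposed to chemicals for 24 h, then ICAM-1 was quantified by ELISA. Activity was fitted bidirectionally against the DMSO negative control baseline.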

[3] = BSK_3C_Proliferation: Cell Proliferation Assessment in the BioMAP Diversity Plus: 3C Assay (AID 2283006; active means hit-call score of the fitted dose curve at least 0.9, where 1 is the maximum; inactive means score below 0.9;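 on AC50: potency may reflect either rise or fall in cell number versus DMSO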); conditions: primary human endothelial cells (HUVEC)
Procedure, shortened: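 Human umbilical vein endothelial cells were grown sub-confluent and exposed to chemical for 48 h, then fixed with 10% TCA and stained with 0.1% sulforhodamine B; absorbance at 560 nm gave relative cell number, fitted bidirectionally against DMSO baseline.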

[4] = target: Peroxisome proliferator-activated receptor gamma (Homo sapiens) (UniProt P37231); experiment: ATG_PPARg_TRANS: Attagene TRANS-FACTORIAL HepG2 Assay for human Peroxisome Proliferator-activated Receptor-gamma (PPARg) (AID 2283007)
Peroxisome proliferator-activated receptor gamma (Homo sapiens), sequence (P37231 whole entry, looked up, the tested form may be a part): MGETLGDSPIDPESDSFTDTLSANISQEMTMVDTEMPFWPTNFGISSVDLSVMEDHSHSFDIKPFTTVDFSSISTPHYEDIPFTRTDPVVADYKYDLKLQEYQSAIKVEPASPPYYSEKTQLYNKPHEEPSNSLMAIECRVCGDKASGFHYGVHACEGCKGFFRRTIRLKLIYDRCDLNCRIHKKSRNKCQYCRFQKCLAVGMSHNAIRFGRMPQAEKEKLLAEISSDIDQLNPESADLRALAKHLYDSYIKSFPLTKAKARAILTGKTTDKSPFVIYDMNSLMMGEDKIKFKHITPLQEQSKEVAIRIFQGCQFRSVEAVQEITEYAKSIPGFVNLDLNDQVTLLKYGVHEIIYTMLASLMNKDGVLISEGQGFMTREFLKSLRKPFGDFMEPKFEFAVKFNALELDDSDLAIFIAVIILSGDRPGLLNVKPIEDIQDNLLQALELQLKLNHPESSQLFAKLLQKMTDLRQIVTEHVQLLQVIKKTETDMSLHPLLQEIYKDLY
Procedure, shortened: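 Liver-derived HepG2 cells expressing an exogenous NR-Gal4 chimera alongside GAL4-UAS reporter genes; 24 h exposure. Fluorescence of reporter RT-PCR products, separated by capillary electrophoresis, gives mRNA induction relative to DMSO.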

[5] = target: Nuclear receptor subfamily 1 group I member 2 (Homo sapiens) (UniProt O75469); experiment: ATG_PXR_TRANS: Attagene TRANS-FACTORIAL HepG2 Assay for human Pregnane X Receptor (PXR) (AID 2283008)
Nuclear receptor subfamily 1 group I member 2 (Homo sapiens), sequence (O75469 whole entry, looked up, the tested form may be a part): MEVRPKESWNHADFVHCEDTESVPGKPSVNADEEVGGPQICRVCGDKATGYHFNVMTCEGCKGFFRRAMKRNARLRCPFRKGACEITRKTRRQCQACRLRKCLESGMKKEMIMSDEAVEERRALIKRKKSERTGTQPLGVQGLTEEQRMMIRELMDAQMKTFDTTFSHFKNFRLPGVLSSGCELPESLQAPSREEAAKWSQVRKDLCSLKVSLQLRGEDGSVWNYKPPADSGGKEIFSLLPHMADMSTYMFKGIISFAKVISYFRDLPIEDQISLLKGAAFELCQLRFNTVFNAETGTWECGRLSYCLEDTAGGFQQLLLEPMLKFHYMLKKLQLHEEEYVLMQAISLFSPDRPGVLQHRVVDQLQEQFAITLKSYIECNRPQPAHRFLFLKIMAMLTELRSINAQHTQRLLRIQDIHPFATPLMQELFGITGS
Procedure, shortened: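 HepG2 cells transiently transfected with GAL4-UAS reporter units and PXR-Gal4 chimera, exposed 24 h. Reporter mRNA quantified by RT-PCR, fluorescent labelling, HpaI digestion and capillary electrophoresis; gain of signal vs DMSO.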

[6] = target: human Retinoic Acid Receptor gamma (RARg), RARG (gene 5916) (UniProt P13631); experiment: ATG_RARg_TRANS: Attagene TRANS-FACTORIAL HepG2 Assay for human Retinoic Acid Receptor gamma (RARg) (AID 2283009);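 on AC50: AC50 is for reporter induction above DMSO meaning RARg activation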
human Retinoic Acid Receptor gamma (RARg), RARG (gene 5916), sequence (P13631 whole entry, looked up, the tested form may be a part): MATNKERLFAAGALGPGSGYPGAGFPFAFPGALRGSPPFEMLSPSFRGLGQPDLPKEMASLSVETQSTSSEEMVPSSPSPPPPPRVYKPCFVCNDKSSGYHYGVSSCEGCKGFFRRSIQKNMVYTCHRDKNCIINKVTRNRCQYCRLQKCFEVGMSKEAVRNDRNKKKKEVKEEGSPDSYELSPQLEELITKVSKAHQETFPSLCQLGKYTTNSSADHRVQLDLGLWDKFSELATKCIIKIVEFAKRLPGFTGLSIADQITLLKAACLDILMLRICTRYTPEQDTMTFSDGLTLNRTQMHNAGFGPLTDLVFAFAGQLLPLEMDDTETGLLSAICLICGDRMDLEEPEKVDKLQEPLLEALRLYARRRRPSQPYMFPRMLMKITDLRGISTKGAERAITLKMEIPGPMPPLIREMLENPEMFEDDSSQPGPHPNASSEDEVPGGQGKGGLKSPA
Procedure, shortened: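 HepG2 cells transiently transfected with multiplexed reporter units expressing chimeric RARg-GAL4 and GAL4-UAS-driven reporters; 24 h compound exposure. Reporter mRNA quantified by RT-PCR with fluorescent labelling and capillary electrophoresis; gain-of-signal fitted relative to DMSO baseline.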

[7] = target: human RAR-related Orphan Receptor beta (RORb), RORB (gene 6096) (UniProt Q92753); experiment: ATG_RORb_TRANS: Attagene TRANS-FACTORIAL HepG2 Assay for human RAR-related Orphan Receptor beta (RORb) (AID 2283010)
human RAR-related Orphan Receptor beta (RORb), RORB (gene 6096), sequence (Q92753 whole entry, looked up, the tested form may be a part): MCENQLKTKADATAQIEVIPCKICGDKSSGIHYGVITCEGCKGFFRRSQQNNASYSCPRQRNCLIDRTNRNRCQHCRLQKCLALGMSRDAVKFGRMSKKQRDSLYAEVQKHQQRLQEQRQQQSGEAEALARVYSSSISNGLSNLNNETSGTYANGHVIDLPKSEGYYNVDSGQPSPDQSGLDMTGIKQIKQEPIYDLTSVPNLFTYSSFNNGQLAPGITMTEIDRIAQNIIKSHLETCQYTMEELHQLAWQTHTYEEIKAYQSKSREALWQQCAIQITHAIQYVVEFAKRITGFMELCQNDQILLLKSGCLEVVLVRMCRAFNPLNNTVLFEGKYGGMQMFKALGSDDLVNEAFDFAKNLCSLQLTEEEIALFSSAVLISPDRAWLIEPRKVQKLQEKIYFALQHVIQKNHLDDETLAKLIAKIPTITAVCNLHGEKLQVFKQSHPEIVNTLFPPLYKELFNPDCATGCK
Procedure, shortened: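 HepG2 cells were transiently transfected with multiplexed GAL4-UAS reporter units expressing chimeric nuclear receptor–GAL4 proteins, then dosed for 24 h. Reporter mRNA was quantified by RT-PCR with fluorescent labelling and capillary electrophoresis; gain of signal was fitted relative to DMSO.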

[8] = target: Retinoic acid receptor alpha (Homo sapiens) (UniProt P10276); experiment: ATG_RARa_TRANS: Attagene TRANS-FACTORIAL HepG2 Assay for human Retinoic Acid Receptor alpha (RARa) (AID 2283005)
Retinoic acid receptor alpha (Homo sapiens), sequence (P10276 whole entry, looked up, the tested form may be a part): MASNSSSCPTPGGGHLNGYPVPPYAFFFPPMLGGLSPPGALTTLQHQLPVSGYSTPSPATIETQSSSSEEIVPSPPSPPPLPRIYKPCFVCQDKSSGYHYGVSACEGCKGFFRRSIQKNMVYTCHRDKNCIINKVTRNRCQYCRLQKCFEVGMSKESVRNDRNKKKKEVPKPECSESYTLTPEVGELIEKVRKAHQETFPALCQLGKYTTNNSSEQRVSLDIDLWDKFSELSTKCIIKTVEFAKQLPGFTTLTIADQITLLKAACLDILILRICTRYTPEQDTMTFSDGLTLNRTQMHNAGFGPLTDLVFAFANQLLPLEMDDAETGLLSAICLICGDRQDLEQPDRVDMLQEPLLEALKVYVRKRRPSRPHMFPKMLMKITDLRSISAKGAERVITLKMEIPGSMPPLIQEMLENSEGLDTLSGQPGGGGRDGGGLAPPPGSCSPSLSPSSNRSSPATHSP
Procedure, shortened: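 HepG2 cells transiently transfected with multiple reporter units expressing chimeric RARα-GAL4 fusion, with GAL4-UAS-driven reporters. After 24 h compound exposure, reporter mRNA induction quantified by RT-PCR and capillary electrophoresis with fluorescent labeling; gain-of-signal fitted relative to DMSO control.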

[9] = target: human Retinoic Acid Receptor beta (RARb), RARB (gene 5915) (UniProt P10826); experiment: ATG_RARb_TRANS: Attagene TRANS-FACTORIAL HepG2 Assay for human Retinoic Acid Receptor beta (AID 2283004)
human Retinoic Acid Receptor beta (RARb), RARB (gene 5915), sequence (P10826 whole entry, looked up): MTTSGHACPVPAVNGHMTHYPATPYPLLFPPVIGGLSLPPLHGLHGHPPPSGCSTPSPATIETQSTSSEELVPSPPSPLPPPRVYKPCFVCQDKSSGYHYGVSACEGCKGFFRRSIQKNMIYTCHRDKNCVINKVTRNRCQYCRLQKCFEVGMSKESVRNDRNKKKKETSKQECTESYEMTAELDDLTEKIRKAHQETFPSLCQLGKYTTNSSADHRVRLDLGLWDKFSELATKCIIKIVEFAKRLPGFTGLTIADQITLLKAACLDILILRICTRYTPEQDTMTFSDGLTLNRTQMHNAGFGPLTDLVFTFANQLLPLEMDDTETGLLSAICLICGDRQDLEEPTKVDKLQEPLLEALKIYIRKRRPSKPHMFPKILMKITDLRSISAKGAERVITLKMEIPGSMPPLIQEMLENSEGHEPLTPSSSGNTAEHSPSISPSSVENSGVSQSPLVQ
Procedure, shortened: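 Transient transfection of HepG2 with multiple reporter units → chemical dosing, 24 h → total RNA isolation → RT with oligo(dT) → reporter-specific PCR, 6-FAM primer extension, HpaI digest → capillary electrophoresis. Positive direction vs DMSO control.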

SMILES: CCCCC(CC)C(=O)O (stereo unspecified)
- outcome [1]: inactive
- outcome [2]: inactive
- outcome [3]: inactive
- outcome [4]: inactive
- outcome [5]: inactive

SMILES: Cc1cncc(C)c1
- outcome [1]: inactive
- outcome [4]: inactive

SMILES: O=C1Cc2ccccc2N1c1c(Cl)cccc1Cl
- outcome [1]: inactive
- outcome [4]: inactive
- AC50 [5]: 0.517 µM (active)

SMILES: CCC(=O)C=Cc1ccc(OC)cc1
- outcome [1]: inactive
- AC50 [4]: 24.6 µM (active)
- outcome [5]: inactive

SMILES: CCCCCCCCCCCC[N+](C)(C)Cc1ccccc1
- outcome [1]: inactive
- outcome [4]: inactive
- outcome [5]: inactive
- AC50 [6]: 155 µM (active)
- outcome [7]: inactive

SMILES: O=C(Nc1cccc([N+](=O)[O-])c1)c1cc2ccccc2cc1O
- outcome [1]: inactive
- outcome [8]: inactive
- AC50 [4]: 6.92 µM (active)
- AC50 [5]: 8.27 µM (active)
- outcome [6]: inactive
- outcome [7]: inactive

SMILES: C=COC(=O)C(C)(C)CCCCCC
- outcome [1]: inactive
- AC50 [2]: 30.7 µM (active)
- AC50 [3]: 26.7 µM (active)
- outcome [4]: inactive
- AC50 [5]: 36.5 µM (active)

SMILES: c1cnc2c(c1)ccc1cccnc12
- outcome [1]: inactive
- outcome [9]: inactive
- outcome [8]: inactive
- outcome [4]: inactive
- AC50 [5]: 26.4 µM (active)
- outcome [5]: inactive
- outcome [6]: inactive
- outcome [7]: inactive

SMILES: CCCCc1oc2ccccc2c1C(=O)c1cc(I)c(OCCN(CC)CC)c(I)c1
- outcome [1]: inactive
- AC50 [2]: 23.3 µM (active)
- AC50 [3]: 5.66 µM (active)
- outcome [4]: inactive
- outcome [6]: inactive

SMILES: CC1CCC(C(=O)O)CC1 (stereo unspecified)
- outcome [1]: inactive
- outcome [8]: inactive
- outcome [4]: inactive

SMILES: C=CC(=O)OCCC(F)(F)C(F)(F)C(F)(F)C(F)(F)C(F)(F)C(F)(F)C(F)(F)C(F)(F)F
- outcome [1]: inactive
- outcome [2]: inactive
- outcome [3]: inactive
- outcome [4]: inactive
- outcome [5]: inactive
- outcome [7]: inactive

SMILES: Cc1cc(C(C)(C)C)c(O)c(C(C)(C)C)c1
- outcome [1]: inactive
- outcome [4]: inactive
- AC50 [5]: 27.3 µM (active)
- outcome [5]: inactive

SMILES: C=CCOCC(CO)(CO)CO
- outcome [1]: inactive
- outcome [9]: inactive
- outcome [8]: inactive
- outcome [4]: inactive
- AC50 [5]: 15.1 µM (active)
- outcome [6]: inactive
